Laboratory results from article PMC5700166.
Numbering of substitutions follows the chain as printed.

Legend:
Assay in all cases: protein-binding microarray (PBM); PBM: ~300 nM protein, 6 mM HEPES pH 7.8, 80 mM KCl, 0.5 mM EDTA, 0.5 mM EGTA, 6% glycerol, 35 ng/ul poly-dIdC, 1% milk, 1 h, room temperature; Ap Aiptasia and Nv Nematostella (sea anemones) / Co Capsaspora / Aq Amphimedon (sponge) / Dm Drosophila / Hu human; RHD is the Rel homology domain; high values mean tight binding
Settings in all cases: dsDNA, one strand shown
GST-Ap-NF-kB RHD = target: T1, GST-Ap-NF-kB RHD (Exaiptasia pallida (Aiptasia), UniProt A0A913YAJ5 2-422)
T1 sequence: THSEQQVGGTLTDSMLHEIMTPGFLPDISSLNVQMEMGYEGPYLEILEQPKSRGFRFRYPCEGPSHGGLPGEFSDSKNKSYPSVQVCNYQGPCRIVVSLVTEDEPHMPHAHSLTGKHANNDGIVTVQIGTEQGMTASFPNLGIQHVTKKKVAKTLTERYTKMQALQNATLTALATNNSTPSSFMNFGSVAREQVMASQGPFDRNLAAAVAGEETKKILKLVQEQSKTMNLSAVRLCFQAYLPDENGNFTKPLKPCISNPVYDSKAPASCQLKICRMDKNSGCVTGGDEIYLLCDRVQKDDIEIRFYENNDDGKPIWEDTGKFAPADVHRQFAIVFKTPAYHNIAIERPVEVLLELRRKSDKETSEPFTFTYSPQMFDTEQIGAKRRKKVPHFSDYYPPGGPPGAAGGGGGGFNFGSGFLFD

[1] = target: T2, GST-Nv-NF-kB (Cys allele) (Nematostella vectensis, UniProt E5G601 2-411)
T2 sequence: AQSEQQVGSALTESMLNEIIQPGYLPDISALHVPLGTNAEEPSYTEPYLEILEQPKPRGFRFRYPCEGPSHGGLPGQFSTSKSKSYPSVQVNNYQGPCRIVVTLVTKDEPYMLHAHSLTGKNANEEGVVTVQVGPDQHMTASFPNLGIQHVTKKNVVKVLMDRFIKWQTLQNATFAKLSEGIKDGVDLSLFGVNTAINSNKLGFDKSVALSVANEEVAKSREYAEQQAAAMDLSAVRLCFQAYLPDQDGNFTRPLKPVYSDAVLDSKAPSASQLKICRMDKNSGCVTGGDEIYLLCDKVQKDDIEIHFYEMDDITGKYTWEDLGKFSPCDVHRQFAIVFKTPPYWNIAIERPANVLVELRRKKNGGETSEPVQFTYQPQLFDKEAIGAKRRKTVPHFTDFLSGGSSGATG

[2] = target: T3, GST-Nv-NF-kB (Ser allele) (Nematostella vectensis, UniProt A7UNT2 2-411)
T3 sequence: T2 sequence with Q21R, C66S, S207N, E215Q, V217A, E225K, A268E, D399E

GST-Co-NF-kB = target: T4, GST-Co-NF-kB (Capsaspora owczarzaki, UniProt F1ARL5 200-546)
T4 sequence: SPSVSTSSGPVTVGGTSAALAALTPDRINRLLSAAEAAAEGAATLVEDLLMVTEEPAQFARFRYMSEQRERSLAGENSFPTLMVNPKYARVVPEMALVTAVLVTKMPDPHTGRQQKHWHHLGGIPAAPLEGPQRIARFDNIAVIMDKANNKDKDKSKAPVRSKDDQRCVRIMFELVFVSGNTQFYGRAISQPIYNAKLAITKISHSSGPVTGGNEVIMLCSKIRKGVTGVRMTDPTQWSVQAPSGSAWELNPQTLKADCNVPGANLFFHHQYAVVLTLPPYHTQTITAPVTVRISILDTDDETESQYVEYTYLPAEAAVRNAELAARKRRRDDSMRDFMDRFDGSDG

GST-Dm-Relish = target: T5, GST-Dm-Relish (Drosophila melanogaster, UniProt Q94527 99-473)
T5 sequence: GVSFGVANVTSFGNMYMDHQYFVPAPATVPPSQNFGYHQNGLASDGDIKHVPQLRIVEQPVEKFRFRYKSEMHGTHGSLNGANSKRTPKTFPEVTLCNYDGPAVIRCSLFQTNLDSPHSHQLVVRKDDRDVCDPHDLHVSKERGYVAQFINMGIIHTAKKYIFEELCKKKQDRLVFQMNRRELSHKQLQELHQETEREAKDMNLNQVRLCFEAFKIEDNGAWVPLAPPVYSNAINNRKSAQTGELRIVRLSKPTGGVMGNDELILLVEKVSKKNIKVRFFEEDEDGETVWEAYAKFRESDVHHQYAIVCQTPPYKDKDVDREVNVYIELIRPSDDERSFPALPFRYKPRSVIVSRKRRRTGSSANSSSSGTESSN

GST-Aq-NF-kB = target: T6, GST-Aq-NF-kB (Amphimedon queenslandica, UniProt A9Y5G7 2-389)
T6 sequence: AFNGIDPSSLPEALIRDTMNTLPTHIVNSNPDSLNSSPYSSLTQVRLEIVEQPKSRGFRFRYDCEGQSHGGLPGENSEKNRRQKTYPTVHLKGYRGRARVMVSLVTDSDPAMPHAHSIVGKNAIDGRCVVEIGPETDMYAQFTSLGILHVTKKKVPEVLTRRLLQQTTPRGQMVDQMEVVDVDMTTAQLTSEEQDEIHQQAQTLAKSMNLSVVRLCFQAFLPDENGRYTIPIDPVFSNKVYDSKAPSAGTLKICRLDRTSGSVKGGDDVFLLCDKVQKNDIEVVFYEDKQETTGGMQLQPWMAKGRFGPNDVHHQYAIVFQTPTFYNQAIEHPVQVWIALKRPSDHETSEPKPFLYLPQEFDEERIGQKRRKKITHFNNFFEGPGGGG

GST-Hu-p50 = GST-Hu-p50 (Homo sapiens, UniProt P19838 7-356)
GST-Hu-p50, sequence (P19838 7-356): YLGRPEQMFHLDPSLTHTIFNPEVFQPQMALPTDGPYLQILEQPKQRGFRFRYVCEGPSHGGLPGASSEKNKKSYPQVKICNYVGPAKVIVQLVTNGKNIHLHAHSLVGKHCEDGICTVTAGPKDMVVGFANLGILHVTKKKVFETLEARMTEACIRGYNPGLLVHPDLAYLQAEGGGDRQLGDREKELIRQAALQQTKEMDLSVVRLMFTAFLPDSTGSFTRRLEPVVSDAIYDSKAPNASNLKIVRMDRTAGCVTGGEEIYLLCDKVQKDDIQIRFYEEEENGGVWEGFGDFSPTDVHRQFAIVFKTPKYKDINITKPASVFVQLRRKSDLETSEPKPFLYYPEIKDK

For “CCGATTAACATCACTAGTCCCCCTGATGTTAATCGGGTCTTGATTCGCTTGACGCTGCTG”, the binding signal (GST-Ap-NF-kB RHD) was 4.7 z-score, the binding signal [1] was 3.39 z-score and the binding signal [2] was 3.45 z-score. For the same sequence, the binding signal (GST-Co-NF-kB) was 3.98 z-score, the binding signal (GST-Dm-Relish) was 2.58 z-score and the binding signal (GST-Aq-NF-kB) was 3.81 z-score. It also gave a binding signal (GST-Hu-p50) of 3.46 z-score.
“CCGATTAACATCAAAAATTCCCCTGATGTTAATCGGGTCTTGATTCGCTTGACGCTGCTG” was tested, and the binding signal (GST-Ap-NF-kB RHD) was 10.4 z-score, the binding signal [1] was 12.8 z-score and the binding signal [2] was 14 z-score. It also gave a binding signal (GST-Co-NF-kB) of 9.75 z-score, a binding signal (GST-Dm-Relish) of 9.69 z-score and a binding signal (GST-Aq-NF-kB) of 9.6 z-score. The binding signal (GST-Hu-p50) was 7.99 z-score.
“CCGATTAACATCAAAGCTTTCCCTGATGTTAATCGGGTCTTGATTCGCTTGACGCTGCTG” gave a binding signal (GST-Ap-NF-kB RHD) of 2.54 z-score, a binding signal [1] of 4.28 z-score and a binding signal [2] of 4.2 z-score. The binding signal (GST-Co-NF-kB) was 3.59 z-score, the binding signal (GST-Dm-Relish) was 1.47 z-score and the binding signal (GST-Aq-NF-kB) was 4.07 z-score. For the same sequence, the binding signal (GST-Hu-p50) was 3.46 z-score.
“CCGATTAACATCAGCGATTCCCCTGATGTTAATCGGGTCTTGATTCGCTTGACGCTGCTG” showed a binding signal (GST-Ap-NF-kB RHD) of 6.31 z-score, a binding signal [1] of 6.55 z-score and a binding signal [2] of 8.57 z-score. The binding signal (GST-Co-NF-kB) was 5.5 z-score, the binding signal (GST-Dm-Relish) was 3.63 z-score and the binding signal (GST-Aq-NF-kB) was 4.44 z-score. For the same sequence, the binding signal (GST-Hu-p50) was 5.54 z-score.
For “CCGATTAACATCAAGATATTCCCTGATGTTAATCGGGTCTTGATTCGCTTGACGCTGCTG”, the binding signal (GST-Ap-NF-kB RHD) was 4.46 z-score, the binding signal [1] was 4.57 z-score and the binding signal [2] was 5.05 z-score. The binding signal (GST-Co-NF-kB) was 3.05 z-score, the binding signal (GST-Dm-Relish) was 2.34 z-score and the binding signal (GST-Aq-NF-kB) was 4.02 z-score. It also gave a binding signal (GST-Hu-p50) of 2.44 z-score.
“CCGATTAACATCAATTCACCCCCTGATGTTAATCGGGTCTTGATTCGCTTGACGCTGCTG” gave a binding signal (GST-Ap-NF-kB RHD) of 4.01 z-score, a binding signal [1] of 3.65 z-score and a binding signal [2] of 4.82 z-score. For the same sequence, the binding signal (GST-Co-NF-kB) was 6.74 z-score, the binding signal (GST-Dm-Relish) was 3.16 z-score and the binding signal (GST-Aq-NF-kB) was 4.11 z-score. The binding signal (GST-Hu-p50) was 4.31 z-score.
Work on “CCGATTAACATCAAGCATTCCCCTGATGTTAATCGGGTCTTGATTCGCTTGACGCTGCTG” yielded a binding signal (GST-Ap-NF-kB RHD) of 6.61 z-score, a binding signal [1] of 7.73 z-score and a binding signal [2] of 8.37 z-score. It also gave a binding signal (GST-Co-NF-kB) of 5.48 z-score, a binding signal (GST-Dm-Relish) of 4.42 z-score and a binding signal (GST-Aq-NF-kB) of 5.38 z-score. It also gave a binding signal (GST-Hu-p50) of 5.38 z-score.
“CCGATTAACATCATAAATTCCCATGATGTTAATCGGGTCTTGATTCGCTTGACGCTGCTG” gave a binding signal (GST-Ap-NF-kB RHD) of 2.62 z-score, a binding signal [1] of 5.12 z-score and a binding signal [2] of 5.22 z-score. The binding signal (GST-Co-NF-kB) was 3.32 z-score, the binding signal (GST-Dm-Relish) was 5.06 z-score and the binding signal (GST-Aq-NF-kB) was 3.71 z-score. It also gave a binding signal (GST-Hu-p50) of 4.37 z-score.
Sequence “CCGATTAACATCAGGGGGGTGGATGATGTTAATCGGGTCTTGATTCGCTTGACGCTGCTG” has a binding signal (GST-Ap-NF-kB RHD) of 4.23 z-score, a binding signal [1] of 3.15 z-score and a binding signal [2] of 4.75 z-score. For the same sequence, the binding signal (GST-Co-NF-kB) was 3.78 z-score, the binding signal (GST-Dm-Relish) was 3.78 z-score and the binding signal (GST-Aq-NF-kB) was 4.03 z-score. For the same sequence, the binding signal (GST-Hu-p50) was 4.19 z-score.
With “CCGATTAACATCAGGACTCCCCCTGATGTTAATCGGGTCTTGATTCGCTTGACGCTGCTG” the binding signal (GST-Ap-NF-kB RHD) was 8.82 z-score, the binding signal [1] was 7.17 z-score and the binding signal [2] was 6.45 z-score. It also gave a binding signal (GST-Co-NF-kB) of 4.97 z-score, a binding signal (GST-Dm-Relish) of 8.9 z-score and a binding signal (GST-Aq-NF-kB) of 9.21 z-score. The binding signal (GST-Hu-p50) was 6.59 z-score.
With “CCGATTAACATCAGGATTCTCCCTGATGTTAATCGGGTCTTGATTCGCTTGACGCTGCTG” the binding signal (GST-Ap-NF-kB RHD) was 3.03 z-score, the binding signal [1] was 4.71 z-score and the binding signal [2] was 3.05 z-score. The binding signal (GST-Co-NF-kB) was 1.79 z-score, the binding signal (GST-Dm-Relish) was 1.49 z-score and the binding signal (GST-Aq-NF-kB) was 6.5 z-score. It also gave a binding signal (GST-Hu-p50) of 3.33 z-score.
With “CCGATTAACATCAAAAACCCCCCTGATGTTAATCGGGTCTTGATTCGCTTGACGCTGCTG” the binding signal (GST-Ap-NF-kB RHD) was 10.5 z-score, the binding signal [1] was 9.26 z-score and the binding signal [2] was 9.71 z-score. It also gave a binding signal (GST-Co-NF-kB) of 5.82 z-score, a binding signal (GST-Dm-Relish) of 11.3 z-score and a binding signal (GST-Aq-NF-kB) of 8.84 z-score. The binding signal (GST-Hu-p50) was 7.78 z-score.
